Experimental findings from the supplement of paper PMC6555819 are described below.

For the assay, the system named is PPARg:RXRa 30nM:10nM, anti-RXR (NR concentration 30 nM, RXRa partner concentration 10 nM). Briefly: PBM binding z-score (relative to random genomic background probes); higher = stronger binding; sequences stand for … in GC…GCGATTGACAGCGTAGAATGAAGG
Summed up: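 Custom Agilent 4×180K protein-binding microarrays carried double-stranded probes. Their 34-nt variable regions held direct-repeat seeds, single-nucleotide variants, half-site ablations and random human genomic background sequences. Arrays were incubated 1 h with ligand-free nuclear receptor dimers in PBS pH 7.4, 2% milk, 0.02% Triton X-100, 1 mM DTT, 0.2 mg/mL BSA and 0.4 mg/ml salmon testes DNA. Antibodies against each partner (one per run) detected binding, and scanned fluorescence was regression-normalized. Binding z-scores use random background probes as reference.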
Regarding TCTAGCAGGCCAGAGGGTCACACAAGAGGTACGG, the PBM binding z-score is 2.36.

AGTCAAAGTTCACTTGGTAACGTAAGATTCAGCT registered a PBM binding z-score of 2.52.

CCGACTGGGGCAGAAAGGTTACCATGCCATCCGG showed a PBM binding z-score of 0.457.

The sequence GCTCGGAGGACACGGTCAGAGCTTTGTCCGTAGA returned a PBM binding z-score of -1.3.

CCTATTAGTTGACCATAAGGTCAACCGAAGCTCG displayed a PBM binding z-score of 1.42.

The sequence AGTCAAAGCTCATCTAGGTAACGTAAGATATGCT came in with a PBM binding z-score of -0.0105.

TCTAGTTGGTCACGAAGGTCACACACGACGGGTA came in with a PBM binding z-score of 3.66.

In the case of TCAGATAGGTAATACAGGTGAAAGTCGGCATCTA, the PBM binding z-score was determined as 4.15.

In turn, CAGCCTAGGTCGGGGCCAGTATAGGAGGAACGTT came in with a PBM binding z-score of -1.38.

CGAACTAGATCAAGGACAGTGAATCTCCGCACGC registered a PBM binding z-score of -0.423.

CGTCCAAGGTCAAGGTCAGCGAAAGAGACTCGAA displayed a PBM binding z-score of 3.23.

Regarding CAGCCTAGGTCAAGGCCAGTATAGGAGGAACGTT, the PBM binding z-score worked out at 0.352.

ATACCAAGGTGATCGTGAGGTGGTTGATACTAAC: the PBM binding z-score amounted to 0.226.

With CAAACTAGGTCGCAGAGGTCAAAGTCCGTGCGTA, the PBM binding z-score stood at 4.01.

On to ATCTCTAAGTAAGACTCAGTTCAGTGAAGAACGC, for which the PBM binding z-score came out at 0.0174.

In turn, CGTCAAAGTTCAACTAAGGTAACGGAAAGCACGC came in with a PBM binding z-score of 1.99.

On to TCTTGTAGATTAAAGGTTAAGAAAGCCGAAGCCT, for which the PBM binding z-score worked out at 6.85.

Sequence TCGTATAGGTAAAGGTGAAAGTCGAACGATATGA displayed a PBM binding z-score of 3.45.

CCTGCTAGGTCAATGGTCAACTAAAGCAGCTCGC came in with a PBM binding z-score of 4.25.

The sequence TCTCGGACGACACGAAGGTCAGAGCTTTCCAGAG registered a PBM binding z-score of 2.37.

AAAGACAGGTGATGAAGGTAACTCAGGCTATCAT: the PBM binding z-score was determined as 0.567.

TCTTGTAGTTCAGCAGGTTAAGAAAGCTGGCCAA came in with a PBM binding z-score of 2.42.

Consider TAGAGTAGGTTAGTCGGGGCATTCAGCCAACATA, for which the PBM binding z-score is 0.884.

Turning to CGTCCAAGGTCAGAGAGGTAAGTGAATGCCGAGT, the PBM binding z-score stood at 0.414.

For the sequence CCGACTGTGGCAAAGGTTACCATACTCAGTACGA, the PBM binding z-score was found to be 6.78.

Take CAGCCGAGGTCAGGGCCAGTATAGGAGGAACGTT: the PBM binding z-score worked out at 1.2.

CCAACTAGGTCAAGGTCAAAGTCGGTTTGTGCCA yielded a PBM binding z-score of 5.13.

Consider CCTAGCAGGCCCATCTGGGTCACTCAAGGCTTGA, for which the PBM binding z-score is -0.909.

On to CATCAAAGTTCAACTAAGGTAACGTAAAGCACGC, for which the PBM binding z-score is 2.12.

Consider ACTAGCTGGTCAGCTGAGGTCACACACAATTCGG, for which the PBM binding z-score is 0.341.

The sequence TCTTGTAGATCAACAGGAGGTTGAGAAAGATCGA registered a PBM binding z-score of 2.81.

CTACCAAGGTGAACAAGGTCGTGGATTACTATTC returned a PBM binding z-score of 0.053.

ACTCGGAGGACAAAGGTCAGAGCTACGCCAGTGA: the PBM binding z-score was 5.63.

For the sequence TCTTGTAGATCAATAGAGTTTAAGAAAGTGCGCT, the PBM binding z-score came to 2.5.

TAGCCCAGGTCATGCGGGCCAGTATAGTGTCGGC had a PBM binding z-score of 0.267.

For AGAACAAGGGCAATGAGTTGATAGCACGGGTGGC, the PBM binding z-score was -0.195.

CCTACTGGGCCACGAAAGGTCATTGAATCAGTGA gave a PBM binding z-score of 2.28.

GCTTGTTGATCAAGGTTAAGAAAGACTAAGCTAA displayed a PBM binding z-score of -0.0921.

CCTACTGGGCCAAGGACATTGATCAGTCAAAGCA: the PBM binding z-score is 0.164.

AGAATGAGGTTATACCTAGATCAGGGAAGAAAGT displayed a PBM binding z-score of 0.532.
